Where a structure was tested more than once in an assay, its records may differ in their call. The source made the active and inactive calls. Rule for the calls: active = hit-call score of the fitted dose curve at least 0.9, where 1 is the maximum; inactive = score below 0.9.

From PubChem BioAssay (EPA / NIEHS) come the findings set out here.

Sequence of Retinoic acid receptor alpha (Homo sapiens) (P10276 whole entry, looked up): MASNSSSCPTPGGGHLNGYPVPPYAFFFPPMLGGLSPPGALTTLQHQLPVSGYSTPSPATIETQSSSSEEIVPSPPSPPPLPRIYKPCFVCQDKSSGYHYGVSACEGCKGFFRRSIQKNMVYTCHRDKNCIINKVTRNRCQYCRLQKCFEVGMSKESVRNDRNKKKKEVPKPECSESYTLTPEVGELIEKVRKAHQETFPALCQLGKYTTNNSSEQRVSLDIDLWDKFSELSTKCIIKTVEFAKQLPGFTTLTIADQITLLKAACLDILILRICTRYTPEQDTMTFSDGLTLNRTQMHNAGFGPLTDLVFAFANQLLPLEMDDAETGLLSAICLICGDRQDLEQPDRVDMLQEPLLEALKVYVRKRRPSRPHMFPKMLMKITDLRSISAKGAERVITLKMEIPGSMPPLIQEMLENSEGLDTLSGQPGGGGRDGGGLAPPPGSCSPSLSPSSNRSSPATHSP

For this assay, the target named is Retinoic acid receptor alpha (Homo sapiens) (UniProt P10276). Put plainly: ATG_DR5_RAR_CIS: Attagene CIS-FACTORIAL HepG2 Assay for human Retinoic Acid Receptor Alpha (RARE), DR5 submotif (AID 2282934).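 For AC50: reporter responds to endogenous RAR alpha beta and gamma in HepG2 not RARA alone.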 Particulars: HepG2 Attagene cis-factorial RARE DR5 reporter, mRNA; actives raise or lower the signal. As for the experimental part:
ATG_CIS is a cell-based, multiplexed-readout assay that uses HepG2, a human liver cell line, with measurements taken at 24 hours after chemical dosing in a 24-well plate.ATG_DR5_RAR_CIS is one of 52 assay component(s) measured or calculated from the ATG_CIS assay. It is designed to make measurements of mRNA induction, a form of inducible reporter, as detected with fluorescence intensity signals by Reverse transcription polymerase chain reaction (RT-PCR) and Capillary electrophoresis technology.Data from the assay component ATG_DR5_RAR_CIS was analyzed into 1 assay endpoint. This assay endpoint, ATG_DR5_CIS, was analyzed with bidirectional fitting relative to DMSO as the negative control and baseline of activity. Using a type of inducible reporter, measures of mRNA for gain or loss-of-signal activity can be used to understand the reporter gene at the transcription factor-level as they relate to the gene RARA and RARB and RARG. Furthermore, this assay endpoint can be referred to as a primary readout, because this assay has produced multiple assay endpoints where this one serves a reporter gene function. To generalize the intended target to other relatable targets, this assay endpoint is annotated to the nuclear receptor intended target family, where the subfamily is non-steroidal.
Human liver HepG2 cells are transiently transfected with multiple reporter transcription units (MRTUs) in 6-well plates using FuGene 6 reagent (Roche; 3 ml FuGene/1 mg DNA). The MRTU constructs are regulated by a cis-regulating element (promoter). […] A major difference between the CIS and TRANS system is that in CIS activities of endogenous TFs are measured, whereas the TRANS assay evaluates changes in activities of exogenous, chimeric NR-Gal4 proteins. […] At the end of 24 hour incubation, total RNA was isolated using TriZol reagent (Invitrogen). The isolated RNA is then reverse-transcribed using oligo(dT) primer and Mo-MLV reverse transcriptase (Invitrogen) with DNAse I (Ambion) treatment for 30 min. The one-tenth of the produced cDNA was amplified by PCR using Taq DNA polymerase (Invitrogen) and two reporter sequence-specific primers. The PCR products were fluorescently labeled by primer extension with 6-arboxyfluorescein (6-FAM) 5'-labeled reporter sequence-specific primer (2 min at 95 C, 20 s at 68 C and 10 min at 72 C) and these products were digested with 5U of HpaI (New England Biolabs) for 2h at 37 C. The fragments were purified using Qiaquick PCR columns (Qiagen), analyzed on an ABI 3130xL genetic analyzer (Applied Biosystems) with peak positions identified by using a set of X-rhodamine (ROX)-labeled MapMarker1000 molecular weight standards (BioVentures). The raw capillary electrophoresis data was processed using Attagraph software (Attagene).
As for `CNC(=O)N(C)c1nc2ccccc2s1`, the result was inactive. `CCNc1nc(NCC)nc(SC)n1`: the molecule was called inactive. Same read-out and setting: in the case of `CN(CCCC(O)c1cccnc1)N=O` (stereo not given) it was “inactive”; in that of `Cc1cccc(N=Nc2ccc(N(C)C)cc2)c1`, “inactive”. On to `CC(C)=CC1C(C(=O)OCc2cccc(Oc3ccccc3)c2)C1(C)C` (stereo not given), for which the molecule was called inactive.

In the case of `CC(=O)C(F)(F)C(F)(F)F`, the call was inactive. Consider `C[As+](C)(C)CC(=O)[O-]`, for which the call was inactive. On the same count and under the same terms, in the case of `OC[C@@H](O)[C@H]1O[C@@H]2O[C@H](C(Cl)(Cl)Cl)O[C@@H]2[C@H]1O` it was “inactive”. Same read-out and setting: in the case of `CC(O)(CS(=O)(=O)c1ccc(F)cc1)C(=O)Nc1ccc(C#N)c(C(F)(F)F)c1` (stereo not given) it was “inactive”.

Regarding `O=C1c2ccccc2C(=O)C1C(=O)C(c1ccccc1)c1ccc(Cl)cc1` (stereo not given), the AC50 was 8.58 µM (active). With `CC(C)(c1ccc(O)c(-c2ccccc2)c1)c1ccc(O)c(-c2ccccc2)c1`, the molecule was classed as inactive.

Consider `O=S(=O)(C(Cl)(Cl)Cl)C(Cl)(Cl)Cl`, for which the call was inactive. On the same count and under the same terms, the value for `O=[N+]([O-])c1ccc(Cl)c([N+](=O)[O-])c1` was “inactive”. Regarding `N#Cc1ccncc1`, the result was inactive. The same measure, in the same setting: the value for `O=C1C[C@@H]2OCC=C3CN4CC[C@]56c7ccccc7N1[C@H]5[C@H]2[C@H]3C[C@H]46` was “inactive”; that for `O=C(CBr)c1ccc(O)cc1` was “inactive”; that for `CCOP(=S)(OCC)Oc1ccc(Cl)cc1Cl` was “inactive”. On the same count and under the same terms, the value for `O=C(CCl)Nc1ccccc1` was “inactive”. Regarding `CC(C)(C)c1cc([N+](=O)[O-])cc(C(C)(C)C)c1O`, the half-maximal activity concentration (AC50) is 2.85 µM (active).

On to `CC(C)(C1CCC(O)CC1)C1CCC(O)CC1` (stereo not given), for which the molecule was classed as inactive. The same measure, in the same setting: in the case of `OC(Cc1ccccc1Cl)(Cn1[nH]cnc1=S)C1(Cl)CC1` (stereo not given) it was “inactive”; in that of `CCOP(=O)(OCC)OC(=CCl)c1ccc(Cl)cc1Cl`, “inactive”. The same measure, in the same setting: the value for `CC(C)(COCC1CO1)COCC1CO1` (stereo not given) was “inactive”; that for `CC(C)(C#N)N=NC(C)(C)C#N` was “inactive”; that for `O=[N+]([O-])c1cc([As](=O)(O)O)ccc1O` was “inactive”. Same read-out and setting: in the case of `CC(C)(c1ccccc1)c1cc(-n2nc3ccccc3n2)c(O)c(C(C)(C)c2ccccc2)c1` it was “inactive”. On to `Cc1cccc(C)c1NC(=O)CN1CCCC1=O`, for which the result was inactive. Take `O=C(O)C1(c2ccc3c(c2)OC[C@H](Cc2ccc(-c4ccccc4)cc2)[C@H]3O)CCCC1`: the result was inactive. In the case of `O=S1OC[C@@H]2[C@H](CO1)[C@]1(Cl)C(Cl)=C(Cl)[C@@]2(Cl)C1(Cl)Cl` (stereo not given in full), the molecule was called inactive. Take `N#CCC#N`: the AC50 was 63.4 µM (active). Regarding `CCN(N=O)C(N)=O`, the result was inactive. On the same count and under the same terms, in the case of `CC(c1ccccc1)(c1ccc(O)cc1)c1ccc(O)cc1` it was “inactive”; in that of `C=CC(Cl)CCl` (stereo not given), “inactive”. Still for that read-out and setting: the value for `CCOC(=O)C(SP(=S)(OC)OC)c1ccccc1` (stereo not given) was “inactive”; that for `c1cc[c]([Sb]([c]2ccccc2)[c]2ccccc2)cc1` was “inactive”; that for `ClCc1ccccc1CCl` was “inactive”.

Take `Nc1ccc(N)cc1`: the half-maximal activity concentration (AC50) is 37.5 µM (active) and the molecule was called inactive.

Take `CCCSP(=S)(OCC)Oc1ccc(SC)cc1` (stereo not given): the outcome was inactive. Turning to `C[CH2][Hg][S]c1ccccc1C(=O)O`, the AC50 was 1.11 µM (active).
